ChEMBL document CHEMBL4513216, “Probing the Open Global Health Chemical Diversity Library for Multistage-Active Starting Points for Next-Generation Antimalarials” (ACS Infect Dis, 2020)
Screen size: about 69,000 compounds; about 8,600 (12%) showed an effect of 50% or more. For the sample, strong results were picked, then their nearest neighbours and some compounds at random.

These molecules were tested on Plasmodium berghei (assay: Screen against P. berghei liver stage (PbLuc), transformed with Luciferase, at 10uM). Settings: tested at 10 uM.
Type: functional, HepG2

| SMILES | INHIBITION [%] |
| --- | --- |
| Cn1cnc(NC(=O)C2CC(=O)N(c3cccc(F)c3)C2)n1 (stereo not drawn) | 6.448 |
| Cc1ccc2[nH]c(=O)cc(C(=O)NCCCn3nccc3C3CC3)c2c1 | -7.16 |
| CC(C)NC(=O)Nc1ccc(CS(=O)(=O)C(C)(C)C)cc1 | -8.69 |
| Cc1cc(CN(C)C(=O)C2CC(c3cccc(F)c3)=NO2)no1 (stereo not drawn) | 7.24 |
| COc1cc(NC2CCS(=O)(=O)C2)ncn1 (stereo not drawn) | 33.7 |
| Cc1cnc(C(=O)N2C[C@H]3CN(Cc4cccnc4)C[C@H]3C2)cn1 | -6.21 |
| COCC(=O)N1CCCC1c1cccc(Cc2ccccc2F)n1 (stereo not drawn) | 24.4 |
| CN1CCCN(c2nccc(-c3c[nH]nc3C3CCCCC3)n2)CC1 | 68.9 |
| Cn1cccc1C(=O)NC1(C(=O)NCC2CC2)CCCC1 | 8.38 |
| CNC(=O)[C@@H](c1ccccc1)N1CCC[C@H]1C(=O)NC1CCCCC1 | 30.9 |
| COc1cccc([C@H]2CN(C(=O)c3scc4c3CCCC4)C[C@@H]2N)c1 | 60.1 |
| COc1ccc(F)cc1NC(=O)NCC1(CN2CCOCC2)CC1 | 28.15 |
| CCN1CCn2c(C)cnc2C12CCN(C(=O)N(C)C)CC2 | -18.4 |
| CCOC(=O)c1sc(NC(=O)C(C)C)c(C#N)c1C | 38 |
| COc1ncnc2c1CCN(Cc1cccc(C)n1)CC2 | 10.7 |
| O=C(COCC1CCCCO1)N1CCN(Cc2ccccc2F)C(=O)C1 (stereo not drawn) | 45.6 |
| Cn1ccnc1N1CCN(C(=O)Cc2ccc(Cl)cc2)CC1 | -17.2 |
| CCNC(c1ccc(C(C)C)cc1)c1cccnc1 (stereo not drawn) | 8.64 |
| COC(=O)CCn1ccc(=O)c2ccccc21 | 20.9 |
| CN(C)C(=O)CNC(=O)c1cc2ccccc2nc1N1CCCC1 | 42.3 |
| O=C(c1c2c(NCC3CC3)ncnc2n2ccccc12)N1CCOCC1 | 50.7 |
| Cn1ncc2ccc(C3CCCN(Cc4cccs4)C3)nc21 (stereo not drawn) | 20.74 |
| Cc1ccc(CN2CCc3[nH]nc(C(=O)N(C)C)c3C2)o1 | 6.27 |
| Cc1nc(CN2CCCn3c(nc(Cn4cncn4)cc3=O)C2)cs1 | 51.2 |
| O=C(C1=COCCO1)N1CC(Oc2nc3c(C(F)(F)F)cccc3s2)C1 | 81.1 |
| O=C(COc1ccc(F)cc1)N1CCO[C@H]2[C@@H](OCC3CC3)CC[C@@H]21 | 59.3 |

| SMILES | INHIBITION [%] |
| --- | --- |
| Cc1cc(NCC(C)C)ccc1C(=O)N(C)C | 21.5 |
| CN(C)CC(=O)N1CCC2(CC1)Cc1ccccc1CN(C)C2=O | 18.6 |
| c1ccc2nc(N3CCCCC3)c(NCc3nnc4n3CCC4)nc2c1 | 0.897 |
| Cc1cc2ccccc2n1CCC(=O)N1CCCC(O)(CN(C)C)CC1 (stereo not drawn) | -60.9 |
| Cc1cccc(CSc2ncc(Cl)c(C(=O)O)n2)c1 | 12.1 |
| CN1CCC(NC(=O)c2cc(C3CCCCC3)nc3ccccc23)CC1 | 10.5 |
| Cc1noc(C2CCN(C(=O)C3CCCO3)CC2)n1 (stereo not drawn) | 35.6 |
| Cc1nnsc1C(=O)N1CCCC(n2nnc3cc(F)ccc32)C1 (stereo not drawn) | 52 |
| O=C1CC(c2ccc3c(c2)OCO3)c2snc(C(=O)O)c2N1 (stereo not drawn) | 15.1 |
| O=C(NCc1ccco1)[C@@]12CCO[C@@H]1CCN(C1CCC1)C2 | 29 |
| c1cc(CN2CC[C@H]3CO[C@H](CN4CCOCC4)[C@H]3C2)cs1 | 2.59 |
| CCNC(=O)c1cnc(Cc2ccc(F)cc2)s1 | 17.4 |
| COCCN1CC[C@H](OC)[C@@H]1Cc1ccccc1 | 10 |
| CC(=O)Nc1nc(C(=O)N2CCCC(n3nc(C)nc3C)C2)cs1 (stereo not drawn) | 53.9 |
| NC(=O)CCSc1ccccc1NCc1ccc(Cl)s1 | 75.7 |
| Cc1cc(CNC(=O)CC2CCN(C(C)C)CC2)n(C)n1 | 60.8 |
| Nc1cc(-c2c[nH]nc2C2CCCN2S(=O)(=O)c2ccccc2)ccn1 (stereo not drawn) | 39.1 |
| c1cncc(CNc2cccc(OCCN3CCCCC3)c2)c1 | 68 |
| O=C(NCCOC1CCCCC1)c1ccc(-c2ccco2)[nH]c1=O | -14.6 |
| CN1CCCC(c2cccc(CCC(=O)NCc3ccccn3)n2)C1 (stereo not drawn) | 3.91 |
| Cc1ccc(C(=O)NC2CCN(Cc3noc(C(C)(C)C)n3)CC2)s1 | -42.8 |
| CS(=O)(=O)Cc1noc(CN2CCN(c3ccccc3Cl)CC2)n1 | 45.7 |
| Cc1nc2n(n1)CC(NCC(=O)NCCC1=CCCCC1)CC2 (stereo not drawn) | 40.4 |
| Cc1nn(C)c(N2CCOCC2)c1CNC(C)c1cccs1 (stereo not drawn) | 16.9 |
| COCC1c2c(cnn2C)CCN1C(=O)c1cc(C)on1 (stereo not drawn) | 38.5 |
| Cc1noc(C)c1CNCC1COCc2c(-c3ccoc3)nnn2C1 (stereo not drawn) | -16.9 |

| SMILES | INHIBITION [%] |
| --- | --- |
| CCOCCNc1nc(-c2ccncc2)nc2c1CCNCC2 | -86.4 |
| Cc1ccccc1CN1C[C@H]2CC[C@@H](C1)N(CC1CCC1)C2=O | 28.3 |
| O=C(c1cccnc1)N1Cc2nccn2CC(COc2cccnc2)C1 (stereo not drawn) | 9.51 |
| COc1ccc2c(c1)CCCN2C(=O)CN1CCOC(CN(C)C)C1 (stereo not drawn) | 3.68 |
| Cn1c(C2CC2)nc2cc(NC(=O)C3CCOC3)ccc21 (stereo not drawn) | -5.69 |
| COCC(=O)N1C[C@H]2CNC[C@@]2(C(=O)NCc2nc(C)cc(C)n2)C1 | 1.45 |
| Cc1cccc(-c2ccc(C(=O)N3CCN(C4CC4)CC3)c(=O)[nH]2)c1 | 21.8 |
| CCOc1ccccc1NC(=O)N(CCO)Cc1ccsc1 | -8.51 |
| NC(=O)CN(CC1CCOC1)C1CC1 (stereo not drawn) | 9.16 |
| CCN1CCN(C(=O)c2ccc3c(c2)OCC(=O)N3)[C@H]2CS(=O)(=O)C[C@H]21 | 58.2 |
| O=C(Nc1ccc(-c2cnc(NCCO)nc2)cc1)[C@@H]1CCCCN1 | 23.4 |
| CCOC(=O)N[C@H]1C[C@@H](C(=O)NCc2cccc(Cl)c2)N(C)C1 | -0.71 |
| CCOCCCC(=O)Nc1cc(C(N)=O)ccc1N1CCCCC1 | 72.1 |
| CC(C)N(C(=O)CN(C)C1CCc2ccccc21)C(C)C (stereo not drawn) | -30.96 |
| COc1ccc(C[C@H]2CN(C(=O)c3cnoc3)CC[C@@H]2OC)cc1 | -50.4 |
| CN(C)C(=O)[C@@H]1C[C@H]2OCC[C@H]2N(CCOc2ccc(Cl)cc2)C1 | -23.4 |
| COCCNC(=O)c1cc(S(=O)(=O)N2CCCC2)cs1 | 10.3 |
| COc1ccc(C2SC(C)=Nc3c2c(=O)[nH]n3C2CCCC2)cc1O (stereo not drawn) | -6.09 |
| Cc1cc(C(=O)N2CCCC(c3cc(C(F)(F)F)[nH]n3)C2)on1 (stereo not drawn) | 33.8 |
| CCN(CC(C)C#N)C(=O)CNc1ccc(F)c(C)c1 (stereo not drawn) | -48.4 |
| Cc1ccc(CN2CC[C@H]3CO[C@H](CN4CCN(C)CC4)[C@H]3C2)o1 | 45.7 |
| O=C(O)c1ccc(F)c(S(=O)(=O)N2CCOc3ccccc32)c1 | 32.44 |
| Cc1cccc(S(=O)(=O)NCC2CCN(c3cnccn3)CC2)c1 | -87.6 |
| CCn1cc(CNC2CCN(c3cccc(C)c3C)CC2)cn1 | -12.1 |
| CC1CCCCN1C(=O)c1n[nH]c(=O)c2ccccc12 (stereo not drawn) | 60.2 |
| Cc1cc(CS(=O)(=O)C(C)c2ccc(F)cc2)on1 (stereo not drawn) | -41 |

| SMILES | INHIBITION [%] |
| --- | --- |
| NC(=O)N1CCc2cc(C(=O)O)c(-c3ccsc3)nc2CC1 | 74.8 |
| Cc1ccc2c(c1)N(C(=O)c1cc[nH]c(=O)c1)CC(C)O2 (stereo not drawn) | 19.3 |
| O=C1CC(c2ccc(O)cc2)c2c(c(C(=O)O)cn2-c2ccccc2)N1 (stereo not drawn) | 25.2 |
| CNC(=O)C1(Cc2cc(C(C)C)no2)CCN(Cc2cccnc2)C1 (stereo not drawn) | 13.125 |
| Cc1cc(CN2CCCCC2Cn2cncn2)no1 (stereo not drawn) | 20.8 |
| CCS(=O)(=O)N1CCN(C(C)c2ncc(-c3ccccc3)o2)CC1 (stereo not drawn) | 12.9 |
| CC(C)c1nnc(NC(=O)CCC(=O)NCC2CCCO2)s1 (stereo not drawn) | 52.5 |
| Cc1cnc(C2(C)CCN(Cc3cscn3)CC2)s1 | -6.92 |
| CN(Cc1ccsc1)C(=O)CN1CCOC(Cn2cncn2)C1 (stereo not drawn) | 5.7 |
| O=C([C@@H]1CCO[C@@H]2CCN(Cc3ccc(F)cc3)C[C@H]21)N1CCCCO1 | 30.3 |
| COCCC1COC2(CCN(C(=O)c3cccnc3)CC2)C1 (stereo not drawn) | 34.6 |
| Cc1nc(CN2CCCC(CCc3ccccc3F)C2)c[nH]1 (stereo not drawn) | 57.6 |
| Cc1cc(C)n(CC2CCCN2C(=O)c2cccc(C#N)c2)n1 (stereo not drawn) | -3.585 |
| CN(C)C(=O)COCC1CN(CC2CCOCC2)Cc2ncn(C)c21 (stereo not drawn) | 4.57 |
| CC(=O)N1CCC(CCc2ccnc(NC(=O)c3ccccn3)c2)CC1 | 21.95 |
| O=C(c1ccc2c(c1)COC2)N1CCCC(n2cncn2)C1 (stereo not drawn) | 0.411 |
| CN(CC(C)(CO)CO)C(=O)Nc1cc(F)cc(F)c1 | 18.9 |
| Cc1csc2c(C3CCCN(C(=O)CCCn4cncn4)C3)nc(C)n12 (stereo not drawn) | -1.16 |
| CC1(c2ccccc2)CCCN(Cc2cncn2C2CC2)C1 (stereo not drawn) | 50.7 |
| Cc1nc(C)n(CC2CCCN(Cc3nnc(C4CC4)o3)C2)n1 (stereo not drawn) | 2.05 |
| Cc1occc1C(=O)N1CCC[C@]2(C[C@@H](OCc3ccncc3)CO2)C1 | -9.67 |
| Cn1cc(CN2CCC3(CC2)COC(COc2ccccn2)C3)cn1 (stereo not drawn) | 30.3 |
| CN(Cc1ccc2c(c1)OCCO2)C(=O)NCCc1cnn(C)c1 | 47.6 |
| COc1cccc(C2CC(=O)Nc3nc(N)sc32)c1OC (stereo not drawn) | 5.53 |
| Nc1cc(C(=O)N2CCCC3(C=Cc4ccccc4O3)CC2)ccn1 (stereo not drawn) | 34.8 |
